Experimental data: publication PMC7819943, “Rice protein-binding microarrays: a tool to detect cis-acting elements near promoter regions in rice”
Over roughly 35,000 sequences, “fluorescence intensity (a.u.)” has its median near 10,000; the highest 2% begin near 52,000. For the sample, the highest values were picked, then their nearest neighbours and some sequences at random.

molecular target: T1, OsWOX13 (Oryza sativa, UniProt Q5QMM3 1-267); test: protein-binding microarray (RPBM); PBS, 2% BSA, 51.3 ng/ul salmon testes DNA, 50 uM zinc acetate, 200 nM TF, 25 C, 1 h; high values mean tight binding; settings: protein: recombinant; tags: N-terminal polyhistidine and DsRed monomer fusion (pET32a); label: CyDye5-dUTP incorporated in the synthesized complementary strand; 3' TTTTT single-stranded linker to array surface; dsDNA, one strand shown
T1 sequence: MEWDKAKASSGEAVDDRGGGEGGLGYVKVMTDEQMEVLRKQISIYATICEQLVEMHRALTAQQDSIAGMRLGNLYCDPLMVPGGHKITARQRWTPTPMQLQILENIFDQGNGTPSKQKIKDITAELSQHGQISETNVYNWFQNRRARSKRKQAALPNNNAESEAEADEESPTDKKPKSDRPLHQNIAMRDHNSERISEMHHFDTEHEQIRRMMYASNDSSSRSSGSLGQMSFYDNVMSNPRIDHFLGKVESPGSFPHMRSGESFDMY
In short: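 A custom Agilent array was converted to double-stranded form by primer extension with Cy5-dUTP and blocked with 2% BSA. Protein at 200 nM in PBS with 2% BSA, salmon testes DNA and 50 µM zinc acetate was applied for 1 h at 25 °C, followed by washing. The proteins were polyhistidine–DsRed N-terminal fusions of transcription factors, expressed in E. coli BL21-CodonPlus and Ni–NTA-purified. The binding signal is per-feature fluorescence intensity (arbitrary units) from an Axon 4000B scanner.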

Sequence	binding signal
CAGATGATTAGTAATGTTAATTATGAATAAACTTGCACGCCGGAGTCACCTAGTGCAG	51800 fluorescence intensity (a.u.)
CTAATCAAAATGTAATTAACTCATTTATATATTACGGAAACGGAGTCACCTAGTGCAG	21800 fluorescence intensity (a.u.)
ATTAATTACGCGCTAATCGTTGCTCCGTTTTCCGTGCAAACGGAGTCACCTAGTGCAG	11400 fluorescence intensity (a.u.)
AGTTATTGACAGTGACTAATCTACCTAATCCGTAGATTAACGGAGTCACCTAGTGCAG	12500 fluorescence intensity (a.u.)
AATGAATTTAGATAGATATATATATCTAGATTCATTAGCACGGAGTCACCTAGTGCAG	7940 fluorescence intensity (a.u.)
ACTTGTGTGATGTTTGGATTGATGCCAAAACTTGCCAAATCGGAGTCACCTAGTGCAG	3930 fluorescence intensity (a.u.)
GTTTAATTAATTATATGTTAATGATTTTCTTTTCATGCCCCGGAGTCACCTAGTGCAG	65400 fluorescence intensity (a.u.)
TCTCCGTCCCCATCACCCTCGCAATTACTCCACCCGCCGGCGGAGTCACCTAGTGCAG	5550 fluorescence intensity (a.u.)
ATGGATGACTGTGATATGATATCTTACACATCAATGATAGCGGAGTCACCTAGTGCAG	7720 fluorescence intensity (a.u.)
TGCACGCTAATTTGCCTTGCTGCTGCTGCTACTAGGGCGGCGGAGTCACCTAGTGCAG	4920 fluorescence intensity (a.u.)
TTAAAATTATGTTTGAAAATTTAAATTTTAGACGCGGCTTCGGAGTCACCTAGTGCAG	14900 fluorescence intensity (a.u.)
GTAATTGGGCTTTCTTTGGGTAGTTATCGCTGGGCTTAATCGGAGTCACCTAGTGCAG	6360 fluorescence intensity (a.u.)
AATGTTTTAATCACATTGATTAGCAACTAATTAATCTTAGCGGAGTCACCTAGTGCAG	47100 fluorescence intensity (a.u.)
TCCGTGATTAGCCATAAGTGCTACAGTAACCCACATGTGCCGGAGTCACCTAGTGCAG	35800 fluorescence intensity (a.u.)
TACGTGTGTTGATTTCCGTGACATATGCATAAATTTCTTTCGGAGTCACCTAGTGCAG	3870 fluorescence intensity (a.u.)
AGTTATGTAATTGGATCATGAGTAGATATACATGTGTGCTCGGAGTCACCTAGTGCAG	29300 fluorescence intensity (a.u.)
GAACGGAGGATGCTGAGCTCTCTTATGAGGTCTATTTTCCCGGAGTCACCTAGTGCAG	65100 fluorescence intensity (a.u.)
CATCGAACATCATGAATTTGATTGGCTTCTACTTTCACGACGGAGTCACCTAGTGCAG	17100 fluorescence intensity (a.u.)
AATTTGAATTTTGTTAAGTTAAATTTGATGAACTGGGGCCCGGAGTCACCTAGTGCAG	5490 fluorescence intensity (a.u.)
AATTGATTGGACTCCACCAACATTAAAATAGTTGTTGATGCGGAGTCACCTAGTGCAG	56400 fluorescence intensity (a.u.)
TAACAAACTATTCCTAATTAATAGATAAACTGCCATGCCGCGGAGTCACCTAGTGCAG	8390 fluorescence intensity (a.u.)

Sequence	binding signal
TCATGTCATAAATTAAATTATTTGAAATTATTTGGTACAGCGGAGTCACCTAGTGCAG	13900 fluorescence intensity (a.u.)
AAGTCTAATTAATCCATCATTAGCAAATGTTTATTGTAGCCGGAGTCACCTAGTGCAG	26700 fluorescence intensity (a.u.)
GGCTTCCTTAATTGTACATGTCTCTCTTCATTCTGCTGCACGGAGTCACCTAGTGCAG	5930 fluorescence intensity (a.u.)
TGGCCGGTGATTTACCGTACTAGTGATGTATGCGTGCAAACGGAGTCACCTAGTGCAG	3650 fluorescence intensity (a.u.)
AACACAGGCTGATGAATGATGATTGAATGAACAGAGACAACGGAGTCACCTAGTGCAG	22900 fluorescence intensity (a.u.)
CAGATTAAAATTTCTGCTCAAGCTAGCCATCGATCATCTGCGGAGTCACCTAGTGCAG	3930 fluorescence intensity (a.u.)
ACTTAATTATGTTGTGGTTAATTAGCCCCGAAATGGTCGTCGGAGTCACCTAGTGCAG	52900 fluorescence intensity (a.u.)
CATAAATTAATTTGTTCACGTCACATTATATACAGTTGTACGGAGTCACCTAGTGCAG	55000 fluorescence intensity (a.u.)
TAGTACTACTCATCACCAATCAGCTGCCACACATGCATGGCGGAGTCACCTAGTGCAG	5430 fluorescence intensity (a.u.)
ATGATTGAATCCTATAAAATCTTGTGAAATTCCTGTGAAACGGAGTCACCTAGTGCAG	52800 fluorescence intensity (a.u.)
TAGATGAGTTAAATATAATTATTTGTATGTTTTAATAAATCGGAGTCACCTAGTGCAG	3630 fluorescence intensity (a.u.)
CGAATCTAAACAATCAATATTTAATTATACTTCCTCTAGACGGAGTCACCTAGTGCAG	12600 fluorescence intensity (a.u.)
TGTCACAAATCTAATGGTATAATTAGTTCATAGTTCGGATCGGAGTCACCTAGTGCAG	8340 fluorescence intensity (a.u.)
TACACGAGATTGGAGGCACTAGGCCTCAGTACATGGCACGCGGAGTCACCTAGTGCAG	3870 fluorescence intensity (a.u.)
CCGTGCTCAACTACCCAATCACTCCAAATTAAGCTCGCATCGGAGTCACCTAGTGCAG	3750 fluorescence intensity (a.u.)
TGGGATAATTAACTCGTAATGATCCCCAAATGCGTGCGTACGGAGTCACCTAGTGCAG	28300 fluorescence intensity (a.u.)
TTGTAATTAATTAACTGATTAATTAAACTGCATGAATTTTCGGAGTCACCTAGTGCAG	60100 fluorescence intensity (a.u.)
CATTTAATTCATTGTTATATATATATATATATAGACACACCGGAGTCACCTAGTGCAG	3920 fluorescence intensity (a.u.)
TAATAATTATAATTAATTACCGGAGTTACTTATTCTAAACCGGAGTCACCTAGTGCAG	60400 fluorescence intensity (a.u.)
CGTGATTAGAATCCATCTCCGACCGACCGCACATACAAAGCGGAGTCACCTAGTGCAG	43300 fluorescence intensity (a.u.)
TATTTAAATTCAAATTGAAATTCAAATTTAAATCGGATATCGGAGTCACCTAGTGCAG	16800 fluorescence intensity (a.u.)
